Tests used:
Experiment in all cases: PBM binding z-score (relative to random genomic background probes); higher = stronger binding; sequences stand for … in GC…GCGATTGACAGCGTAGAATGAAGG
[1] = system: FXR:RXRa (NR concentration 270 nM, RXRa partner concentration 90 nM)
How it was run: (§1)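 Custom Agilent 4×180K protein-binding microarrays carried double-stranded probes, each with a 34-nt variable region. These regions held direct-repeat seeds, single-nucleotide variants, half-site ablations and random human genomic background sequences. Ligand-free nuclear receptor dimers were incubated on the arrays for 1 h, antibodies against each partner (one per run) detected binding, and scanned fluorescence was regression-normalized. Binding z-scores take the random background probes as reference.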

[2] = system: LXRa:RXRa (NR concentration 270 nM, RXRa partner concentration 90 nM)
How it was run: as §1

[3] = system: LXRa homodimer (NR concentration 270 nM)
How it was run: as §1

[4] = system: LXRb:RXRa (NR concentration 270 nM, RXRa partner concentration 90 nM)
How it was run: as §1

[5] = system: LXRb homodimer (NR concentration 270 nM)
How it was run: as §1

[6] = system: PPARa:RXRa (NR concentration 270 nM, RXRa partner concentration 90 nM)
How it was run: as §1

[7] = system: PPARg:RXRa (NR concentration 180 nM, RXRa partner concentration 90 nM)
How it was run: as §1

[8] = system: PPARg:RXRa 270nM:90nM, anti-RXR (NR concentration 270 nM, RXRa partner concentration 90 nM)
How it was run: as §1

[9] = system: PPARg:RXRa 30nM:10nM, anti-RXR (NR concentration 30 nM, RXRa partner concentration 10 nM)
How it was run: as §1

[10] = system: PPARg:RXRa 90nM:30nM, anti-RXR (NR concentration 90 nM, RXRa partner concentration 30 nM)
How it was run: as §1

[11] = system: PPARg:RXRa DBDmut IVT, anti-RXR (DBD mutation: RXRa K156A/R161A, NR concentration 270 nM, RXRa partner concentration 90 nM)
How it was run: as §1

[12] = system: PPARg:RXRa IVT, anti-PPARg (NR concentration 270 nM, RXRa partner concentration 90 nM)
How it was run: as §1

[13] = system: PPARg DBDmut:RXRa IVT, anti-PPARg (DBD mutation: PPARg1 K132A/R137A, NR concentration 270 nM, RXRa partner concentration 90 nM)
How it was run: as §1

[14] = system: PPARg DBDmut IVT, anti-PPARg (DBD mutation: PPARg1 K132A/R137A, NR concentration 270 nM)
How it was run: as §1

[15] = system: PPARg homodimer (NR concentration 180 nM)
How it was run: as §1

[16] = system: PXR:RXRa (NR concentration 270 nM, RXRa partner concentration 90 nM)
How it was run: as §1

[17] = system: PXR homodimer (NR concentration 270 nM)
How it was run: as §1

[18] = system: RARa:RXR (NR concentration 270 nM, RXRa partner concentration 90 nM)
How it was run: as §1

[19] = system: RARa homodimer (NR concentration 270 nM)
How it was run: as §1

[20] = system: RARb:RXRa (NR concentration 270 nM, RXRa partner concentration 90 nM)
How it was run: as §1

| Sequence | PBM binding z-score [1] | PBM binding z-score [2] | PBM binding z-score [3] | PBM binding z-score [4] | PBM binding z-score [5] | PBM binding z-score [6] | PBM binding z-score [7] | PBM binding z-score [8] | PBM binding z-score [9] | PBM binding z-score [10] | PBM binding z-score [11] | PBM binding z-score [12] | PBM binding z-score [13] | PBM binding z-score [14] | PBM binding z-score [15] | PBM binding z-score [16] | PBM binding z-score [17] | PBM binding z-score [18] | PBM binding z-score [19] | PBM binding z-score [20] |
| --- | --- | --- | --- | --- | --- | --- | --- | --- | --- | --- | --- | --- | --- | --- | --- | --- | --- | --- | --- | --- |
| GCTTGTAGATCAAGGTTAAAAAAGACTAAGCTAA | 0.221 | 1.35 | -0.113 | 0.828 | -0.501 | 1.84 | 1.19 | 2.38 | 0.522 | 1.79 | 1.05 | 1.23 | 0.281 | 0.272 | 0.282 | 0.574 | -0.0589 | 1.15 | 0.0785 | 0.688 |
| TCTAGTTGGTCACGGAGGTCACACAAGACGGGTA | 3.16 | 3.39 | 2.41 | 3.46 | 0.597 | 3.99 | 3.49 | 4.05 | 3.51 | 3.75 | 2.31 | 4.34 | 0.505 | 0.71 | 2.71 | 4.55 | 1.16 | 4.17 | 1.37 | 3.87 |
| CGCCAAAGTTCAAGGTAACGTAACAGAAAGCAGC | 6.49 | 5.62 | 3.2 | 3.55 | 0.961 | 5.17 | 4 | 4.83 | 1.8 | 3.27 | 0.89 | 1.7 | 0.701 | 0.562 | 1.95 | 4.18 | 2.34 | 3.4 | 1.12 | 5.28 |
| TCTTGTAGAGCAACAGGAGGTTAAGAAAGATCGA | 0.207 | 0.661 | -0.177 | 0.486 | -0.586 | 1.12 | -0.0991 | 0.587 | 1.4 | 0.921 | 1.98 | 1.27 | 0.588 | 0.0668 | -0.265 | 0.413 | -0.46 | 0.506 | -0.541 | 0.184 |
| CTCGAAAGGTCGGTTGAGGTGAGTAGACGGATAA | 2.24 | 1.85 | 0.0366 | 1.44 | -0.503 | 2.76 | 0.386 | 1.51 | 0.222 | 0.586 | -0.178 | 0.996 | -0.252 | -0.747 | 0.919 | 3.03 | 0.241 | 2.71 | -0.0972 | 3.11 |
| GCTATTAGTTGGAAGGGCAACCGAATGATTCTCG | -0.211 | -0.165 | 0.178 | -0.0403 | -0.253 | 0.0818 | 0.375 | 0.723 | -0.127 | 0.108 | -0.166 | -0.0839 | -0.592 | -0.456 | 0.324 | -0.247 | -0.0418 | -0.059 | 0.846 | 1.06 |
| CCTCGGTGGACAACAGGAGGTCAGAGCTGCCAGA | 0.578 | 1.81 | 1.76 | 1.05 | -0.647 | 1.67 | 0.123 | 0.139 | -0.911 | -0.207 | -0.628 | 0.0551 | -1.3 | -1.14 | 0.735 | 1.53 | 0.332 | 1.77 | 0.503 | 1.93 |
